# hgDAF12 agonist: agonists of H. glycines DAF-12 nuclear receptor. HEK293 GAL4-hgDAF12 UAS-luciferase reporter, agonist luminescence; normalized to butyrate control. activation, % at 6.8 µM. 370,000 compounds, 1.8% hits. AID 687014;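 active means activation above a cutoff set at the mean of all screened compounds plus 3 SD, cut at about 10% in these data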;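 further: 0% = DMSO wells and 100% = sodium butyrate wells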
# ssDAF-12 act: activates DAF-12 receptor from parasite S. stercoralis | HEK293 ssDAF-12/GRIP1 lit1-tk-luc reporter, luminescence; % of 3 µM dafachronic acid response | activation, % at 6.8 µM | 370,000 compounds, 1% hits | AID 652126;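 active means activation above the mean over all tested compounds plus 3 SD, cut at about 0.9% in these data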;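 further: 0% = DMSO-only wells and 100% = 3 µM delta7-dafachronic acid wells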
# DAX1 inh-1: DAX1 (NR0B1) inhibition, primary screen; 370,000 compounds, 1.1% hits; inhibition, % at 6.8 µM; AID 652010; HEK293T StAR-luciferase reporter, SF-1/DAX-1 repression relief;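 active means inhibition above the mean over all tested compounds plus 3 SD, cut at about 3.6% in these data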;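 further: 0% = DAX-1 cells with DMSO and 100% = cells lacking DAX-1 with DMSO; higher inhibition means more luminescence from relief of DAX-1 repression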
# hcDAF12 agonist: H. contortus DAF-12 activation, primary screen. activation, % at 6.8 µM. AID 652067. 370,000 compounds, 1.4% hits. HEK293 hcDAF-12 lit1-tk-luc reporter, luminescence; 0% DMSO, 100% Δ7-dafachronic acid;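 active means activation above the mean of all tested compounds plus 3 SD, cut at about 5.5% in these data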;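 further: 100% = response to 3 µM Δ7-dafachronic acid high control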
# DAX1 inh-2: NR0B1 (DAX1) inhibition. inhibition, % at 6.75 µM. P51843. HEK293 Gal4-DAX1 luciferase reporter, luminescence. 340,000 compounds, 0.99% hits. AID 504766;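 active means inhibition above the mean over all tested compounds plus 3 SD, cut at about 4.2% in these data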;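 further: 0% = DAX1-transfected cells with DMSO and 100% = empty-vector control cells with DMSO; inhibition shows as a rise in luminescence from relieved DAX1 repression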
# Target sequence (P51843 207-470 limits assumed): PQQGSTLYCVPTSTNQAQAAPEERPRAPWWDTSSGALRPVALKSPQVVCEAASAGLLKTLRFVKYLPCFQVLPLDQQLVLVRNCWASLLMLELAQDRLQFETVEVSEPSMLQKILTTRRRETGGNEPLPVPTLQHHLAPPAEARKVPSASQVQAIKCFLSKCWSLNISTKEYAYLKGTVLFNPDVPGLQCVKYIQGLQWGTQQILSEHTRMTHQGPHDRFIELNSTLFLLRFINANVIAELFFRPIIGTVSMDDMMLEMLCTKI
# Starred values were filed as active, the others as inactive; · = not tested or not shown. Most compounds without a hit are left out; they make up all but 4.1% or so of the library.
SMILES,hgDAF12 agonist,ssDAF-12 act,DAX1 inh-1,hcDAF12 agonist,DAX1 inh-2
CC(C)NC(=O)N[C@H]1C[C@@H]2O[C@@H](CO)CC[C@@H]2O[C@@H]1CCc1ccc(-c2ccc(F)cc2)cc1,-1,-1,1,-2,·
CCCC(=O)NC(=S)Nc1nc(-c2ccc(OC)cc2)cs1,8,0,1,3,4.7*
CCN(CCC(=O)Nc1cc(OC)ccc1OC)Cc1ccccc1,0,-1,0,-1,·
Cn1ncc(Cl)c1C(=O)Nc1ccc2c(c1)OCO2,4,0,1,6.3*,1
Cc1ccccc1C=O,2,-1,0,0,1
COc1ccc(CNC(=O)[C@H](C)NC(=O)C2CCN(C(=O)[C@H](CCSC)NC(=O)OC(C)(C)C)CC2)cc1,-2,-2,1,-1,6.2*
CN(C)c1cccc(-c2cnc(N3CCC(C(N)=O)CC3)nc2)c1,8,-1,·,-1,·
COC(=O)[C@H](Cc1ccccc1)NC(=O)[C@H]1C[C@@]2(N3CCCC3)c3ccccc3N(C(=O)OC(C)(C)C)[C@H]2N1C(=O)OC(C)(C)C,-3,-2,0,2,·
COc1cnc(-c2ccccn2)[nH]c1=O,-1,-1,1,-1,0
COc1ccc(-c2csc(C(O)c3ccccc3)n2)cc1 (configuration not stated),5,0,3.8*,3,·
Cc1ccc2nc(-c3ccc(SCC(=O)Nc4nnc(C)s4)nc3)[nH]c2c1,8,0,4.3*,5.7*,3
Cc1ccc(-c2nc3c4ccccc4ccn3c2Cc2ccccc2C(F)(F)F)cc1,2,0.9*,1,5,·
O=C(NCC(c1ccco1)N1CCCCC1)c1cc2c(s1)CCCC2 (configuration not stated),1,0,4.2*,-1,-1
Cc1c(NC(=O)C2CCCN(S(=O)(=O)c3ccccc3[N+](=O)[O-])C2)c(=O)n(-c2ccccc2)n1C (configuration not stated),0,0,-1,-1,·
COC(=O)[C@]12C[C@H](CC(=O)N3CCCCC3)C(=O)N(Cc3cccc4ccccc34)C1=C[C@H](C(C)C)O[C@@H]2C1CC1,-2,-1,2,-2,·
CN1[C@@H](Cc2ccccc2)COc2cccc(F)c2S1(=O)=O,0,-1,-1,-2,·
CCCNc1ncccc1C(N)=O,-1,-1,0,-1,0
c1cc2c(cc1Nc1nc(-c3ccc4c(c3)OCO4)cs1)OCCO2,0,-1,0,-1,1
C/C(=N\NC(=O)c1c[nH]c2ccccc12)c1ccco1,4,0,2,5.9*,0
O=C(NCCc1ccc(Cl)cc1)c1cccs1,8,-1,2,0,1
N#CC1=C(O)CCCn2c1nc1ccccc1c2=O,-1,-1,1,0,0
CC(C)(N[C@@H](Cc1ccccc1)C(=O)NCCc1c[nH]c2ccccc12)C(=O)NC1CCCCC1,2,-1,·,-4,·
O=C(c1ccccc1)c1nn(-c2ccc(Cl)cc2)cc1C(=O)c1cc2ccccc2oc1=O,-1,1.1*,1,4,1
Cc1cc(OCc2cc(C(=O)N(C)CCc3cnn(C)c3)no2)cc(C)c1Cl,7,-1,4.2*,1,1
COCC(=O)Nc1ccc2c(c1)[C@@H]1C[C@H](CC(=O)OC)O[C@H](CO)[C@@H]1O2,0,-1,0,-2,4.6*
SMILES,hgDAF12 agonist,ssDAF-12 act,DAX1 inh-1,hcDAF12 agonist,DAX1 inh-2
CN(C)c1ccc(P(=O)(Nc2cccc(C(F)(F)F)c2)N2CCOCC2)c(NC(=O)c2cccs2)c1 (configuration not stated),2,1.4*,0,4,1
O=C(Nc1cccc(-c2nc3ncccc3o2)c1)c1cc2ccccc2o1,-1,-1,-1,-2,-2
CN(C)/C=N/c1ncc(C(=O)c2ccc(-c3ccccc3)cc2)s1,12*,-2,0,0,0
N#CCC[C@H]1CC[C@]2(CCCN(C(=O)c3ccno3)C2)O1,0,-1,0,-2,·
CCOC(=O)c1nn(-c2ccc(Cl)cc2)cc1O,7,-1,2,2,8.9*
COc1ccc(Cn2cc(CN3[C@H](Cc4ccccc4)COc4cc(Br)ccc4S3(=O)=O)nn2)cc1,1,-1,-1,-3,·
COc1ccc(-c2nc(-c3ccc(O)cc3O)cs2)cc1OC,12*,-2,2,0,0
Cc1nnc(NC(=O)CSc2ccc(-c3ccc(Cl)cc3)nn2)s1,3,-2,0,1,0
COc1ccc(NC(=S)N2CCCC2)c(OC)c1,2,-1,0,1,4.6*
CCc1ccccc1NC(=O)NC1CCCCC1,1,-1,0,-1,1
Cc1cc(C)n(-c2cc(C(C)(C)C)nc3c(-c4ccccc4)cnn23)n1,11*,0,3,3,5.2*
O=C(COC(=O)c1cc(Cl)nc(Cl)c1)NCCc1ccc(F)cc1,3,1.6*,-2,6,0
Cn1c(=NC(=O)c2ccccc2[N+](=O)[O-])sc2cccc(F)c21,13*,-1,3,0,3
COc1ccccc1C(=O)NNC(=O)CCC(=O)NCc1ccccc1,2,0,0,5.7*,1
O=[N+]([O-])c1ccc(Nc2ccc(Cl)cc2)nc1,7,-2,0,0,·
CC(C)CNC(=S)NC(=O)c1ccc(Cl)cc1Cl,5,-1,0,1,-1
CCOc1ccc(OCC(=O)Nc2nccs2)cc1,·,·,·,·,-3
C(=C\c1ccccc1)/CNCC1CCCO1 (configuration not stated),7,1.6*,0,3,0
COc1cc(C(=O)Oc2cc(C)[nH]c(=O)c2[N+](=O)[O-])cc(OC)c1OC,1,-1,0,-1,0
CCCc1ccc(Oc2cc(Cl)nc(N)n2)cc1,3,-1,1,1,2
CC(=O)Nc1ccc(NC(=O)CSc2ccc(C)cc2)cc1,1,-1,0,-1,0
COCCCNC(=O)C(=O)Nc1ccc2c(c1)N(S(=O)(=O)c1cccs1)CCC2,-4,0,4.2*,-1,0
O=C(O)Cc1nn(Cc2ccc(Cl)cc2)c(=O)c2ccccc12,5,-1,-1,0,9.0*
O=C(NN=C1CCCC1)c1[nH]c2ccc(Cl)cc2c1-c1ccccc1,0,-1,0,1,·
CC1NC(=O)c2cc3ccccc3cc2-n2c1nc1ccc(F)cc1c2=O (configuration not stated),2,0,0,6.2*,1
